Mtb hypoxia inh – inhibitors of hypoxia-regulated fluorescent reporter in Mycobacterium tuberculosis | M. tuberculosis hypoxia-regulated fluorescent reporter, fluorescence | fluorescence inhibition, % (concentration not given with the values) | 0.1% of 300,000 active | AID 1159583; in the data active = fluorescence inhibition mostly above about 23%, no sharp cut-off; inactive = mostly below about 17%
Rv3671c protease – inhibitors of M. tuberculosis serine protease Rv3671c. P9WHR9. inhibition, % at 5.96 µM. 0.048% of 320,000 active. AID 2606; in the data active = inhibition above about 38%;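 note: extracellular domain of Rv3671c used as enzyme; 0% = enzyme with DMSO and 100% = no enzyme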
Mtb betalactam – beta-lactam sensitization of Mtb H37Rv; M. tuberculosis H37Rv growth with meropenem, percent inhibition; inhibition, % at 25 µM; 0.27% of 330,000 active; call rule not given here;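 note: growth measured after seven days incubation then overnight dye step; 0% = bacteria only wells and 100% = bacteria with antibiotic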
RecA intein inh – Mtb RecA intein splicing inhibition. P9WHJ3. cell-free RecA intein splicing, fluorescence. inhibition, % (no concentration beside the values). 0.75% of 290,000 active. AID 2221; in the data active = inhibition above about 30%; inconclusive = no clear call, values can overlap the other calls;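 note: 0% = vehicle wells and 100% = reference inhibitor control wells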
UGM FP inh – blocks M. tuberculosis UGM enzyme | purified UGM, fluorescence polarization probe displacement | 0.06% of 320,000 active | P9WIQ1 | AID 504406 | inhibition, % at 10 µM; in the data active = inhibition above about 10%, passing the limit was not always enough; inconclusive = no clear call, values can overlap the other calls
Target sequence (P9WIQ1 whole entry, looked up): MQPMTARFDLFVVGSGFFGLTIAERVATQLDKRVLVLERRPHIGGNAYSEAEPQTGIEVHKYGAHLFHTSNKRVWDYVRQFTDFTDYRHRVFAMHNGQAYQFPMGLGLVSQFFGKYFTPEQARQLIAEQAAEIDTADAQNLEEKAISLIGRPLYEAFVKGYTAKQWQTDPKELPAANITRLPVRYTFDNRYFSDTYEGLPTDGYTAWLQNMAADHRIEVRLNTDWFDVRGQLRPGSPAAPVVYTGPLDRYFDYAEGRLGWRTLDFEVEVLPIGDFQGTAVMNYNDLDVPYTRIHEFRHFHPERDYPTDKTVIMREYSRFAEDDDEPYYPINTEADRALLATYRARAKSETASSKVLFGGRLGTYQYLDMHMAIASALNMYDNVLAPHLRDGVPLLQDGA
FadD28 binding – inhibitors of Mycobacterium tuberculosis FadD28 bisubstrate binding; FadD28 bisubstrate probe binding, fluorescence polarization; inhibition, % at 12.5 µM; 0.22% of 360,000 active; AID 588549; in the data active = inhibition above about 8.5%, passing the limit was not always enough; inconclusive = no clear call, values can overlap the other calls
An asterisk follows results filed as active; ? = inconclusive; . = no result shown; ! = a repeat was not active. Sampled rows, rich in hits. Any-hit rate of the full collection: about 0.92%.

SMILES	Mtb hypoxia inh	Rv3671c protease	Mtb betalactam	RecA intein inh	UGM FP inh	FadD28 binding
O=c1[nH]c2ccccc2cc1CN(Cc1ccco1)S(=O)(=O)c1ccc(F)cc1	3	4	-5	2	2	-1
Cc1onc(-c2c(Cl)cccc2Cl)c1C(=O)O/N=C(\C#N)c1ccccc1	.	-5	15	9	1	-3
CCN1C(=C2C(=O)c3ccccc3C2=O)C=Cc2ccccc21	8	-2	1	-2	1	-5
Cc1cc(C(=O)N/N=C/c2cccc(OC(=O)c3ccco3)c2)n[nH]1	.	27	-5	44*	0	-2
CC1CCC(C(C)C)C(OC(=O)C[n+]2cc(-c3ccc(Cl)cc3)n3c2CCCCC3)C1 (stereo not drawn)	.	-3	100	.	4	-4
CC1=NCCc2c1[nH]c1cc(O)ccc21	0	6	0	.	31*	-1
CC1=CC(=Nc2c(C)n(C)n(-c3ccccc3)c2=O)C=C(C)C1=O	12	3	1	-6	2	1
O=S(c1ccccc1O)S(=O)c1ccccc1O (stereo not drawn)	0	.	.	.	.	28*
CCN(CC)N=Nc1ccc(C(=O)O)cc1	-13	-7	-2	-1	2	-1
C=CC(C)(C)c1c2occc2c(O)c2ccc(=O)oc12	.	1	1	.	.	14*
COc1ccc(-c2nc(-c3cccs3)c(-c3cccs3)[nH]2)cc1O	.	17	0	27	-2	11*
Cc1ccc(S(=O)(=O)NC(=O)Nc2ccc(F)c(F)c2)cc1	7	-4	6	1	0	-3
O=P(CCCCCCCCCP(=O)(c1ccccc1)c1ccccc1)(c1ccccc1)c1ccccc1	-1	2	23	60*	2	-4
COc1cc(C(c2c(C)[nH]n(-c3ccccc3)c2=O)c2c(C)[nH]n(-c3ccccc3)c2=O)cc(OC)c1OC	2	-178	6	98*	2	0
O=S(=O)(NCC(c1cccnc1)N1CCN(Cc2ccccc2)CC1)c1ccc(Cl)cc1 (stereo not drawn)	-3	2	-5	4	-2	-4
O=C(NCc1ccccc1)c1sc(=S)n2c1[nH]c(=O)c1ccccc12	2	-7	-7	-54	0	41*
c1ccc(C2(CN3CCNCC3Cc3cccc4ccccc34)CC2)cc1 (stereo not drawn)	17	.	.	.	.	.
O=C(Nc1ccc(Oc2cccnc2)cc1)C1CCN(Cc2cc(Cl)ccc2O)CC1	6	-4	66	4	1	2
Cc1cc(Cl)ccc1NC(=S)N1CCN(Cc2ccccc2)CC1	-2	2	1	5	-2	-4
COc1ccc2c(c1)C(=O)N(c1ccccc1OC)C(=O)C2	4	-10	14	0	-2	1
CC(=O)c1cccc(NC(=O)C(C)OC(=O)Cc2n[nH]c(=O)c3ccccc23)c1 (stereo not drawn)	0	2	-3	2	-1	0
O=C(CN1C(=O)S/C(=C\c2ccccc2)C1=O)Nc1cc([N+](=O)[O-])ccc1O	-3	0	-5	4	0	18*
Cc1ccc(C)c(OCc2cc(C(=O)N3C[C@H]4C[C@@H](C3)c3cccc(=O)n3C4)no2)c1	4	-2	-2	0	-4	-2
Cc1cc(C)[n+]2[nH]c(N)c(N=Nc3ccccc3)c2n1	50*	-26	97	1	-1	-1
CN(C(=O)CSc1ncnc2sc3c(c12)CCC3)C1CCS(=O)(=O)C1 (stereo not drawn)	32*	-1	-2	.	6	-3
SMILES	Mtb hypoxia inh	Rv3671c protease	Mtb betalactam	RecA intein inh	UGM FP inh	FadD28 binding
COc1ccc(NC(=O)c2cccc(N3C(=O)C4C5C=CC(C5)C4C3=O)c2)cc1Cl (stereo not drawn)	.	-1	64	94*	0	-5
Cc1cc(C)n2nc(N)c(N=Nc3ccccc3)c2n1	84*	-31	98	3	0	-4
Cc1cc(C(=O)c2ccccc2)c(NC(=O)CN2CCOCC2)s1	-4	-2	4	0	0	0
COc1cc(C=C(c2nc3ccccc3s2)c2nc3ccccc3s2)ccc1O	7	3	7	51*	-1	-4
COC(=O)c1ccccc1Sc1ncnc2onc(C)c12	9	-5	99	46*	-3	1
CCN(CC)c1ccc(C=C2C(=O)N(C)C(=S)N(C)C2=O)o1	46*	-23	4	-1	-3	-1
COc1cc(/C=C2/C(=O)NN(c3ccc(Cl)cc3)C2=O)cc(OC)c1O	6	-6	92	10	-16	8.9*
CCN(CC)CCOc1ncnc2c1oc1ccccc12	8	13	9	0	-2	-2
CC[C@H](C)/C=C(C)/C=C/C1=CC2=C(Cl)C(=O)[C@](C)(OC(C)=O)C(=O)C2=CO1	.	9	6	.	.	17*
O=C(O)c1cc(N/N=C/c2ccc(N3CCOCC3)s2)ccc1Cl	.	-6	0	-8	.	45*
CCN(CC)c1ccc(/C=C2\C(=O)NC(=S)N(c3ccc(OC)cc3OC)C2=O)o1	54*	-13	3	-4	4	-4
O=C(NC1=C(Nc2ccc(F)cc2)C(=O)c2ccccc2C1=O)c1ccc(Cl)cc1	-17	-53	10	59*	0	-4
O=C(NNC(=O)c1cccs1)c1ccc([N+](=O)[O-])cc1	-9	4	-5	.	-2	.
COc1ccc(OC)c(/C=C2\Oc3cc(OCC(=O)N4CCC[C@H]4C(=O)O)ccc3C2=O)c1	.	2	-4	-3	12*	0
Cc1cccc(NC(=O)COC(=O)c2cccc(S(=O)(=O)N3CCCCCC3)c2)c1	14	-61	-2	.	-2	10*
Cc1c(Cl)cccc1NC(=S)/C(=C(\[O-])c1ccc(Cl)s1)[n+]1ccccc1	.	-1	-3	37*	3	-1
COc1cc([N+](=O)[O-])cc(/C=C2/SC(=S)N(Cc3ccccc3)C2=O)c1O	12	-148	11	9	-7	47*
CC1=NN(c2ccccc2)C(=O)/C1=C\c1ccc(Oc2ccc([N+](=O)[O-])cc2[N+](=O)[O-])cc1	.	-227	6	84*	-2	-2
O=C(OCC#CCSc1nnc(-c2cccc3ccccc23)o1)c1cc2ccccc2o1	48*	1	32	.	2	-4
Cc1cc(C)n(-c2ccc(C(=O)O)cc2)n1	9	3	0	-1	1	-2
CC1(C)OC(=O)C(=CNc2cccc(C(=O)O)c2)C(=O)O1	2	-8	0	-1	0	-2
O=C(Nc1ccccc1Cl)c1c(F)c(F)c(F)c(F)c1F	9	7	99	3	-1	-2
Cc1ccc(S(=O)(=O)/N=C2\C=C(NS(=O)(=O)c3ccccc3)C(=O)c3ccccc32)cc1	.	.	.	.	.	1
COc1cc(OC)cc(-c2nnc(Sc3ccc(C=O)cc3[N+](=O)[O-])o2)c1	.	7	-5	52*	0	.
Nc1nc(N=Nc2ccc(O)cc2)cc(=O)[nH]1	.	.	.	.	.	-1
O=C1NN(c2ccc(F)c(Cl)c2)C(=O)/C1=C\c1cccc(OC(=O)c2cccs2)c1	.	7	99	22	-1	26*
O=C(CCSc1nnc(-c2ccccc2)o1)N1CCOCC1	40*	-7	96	0	0	-1

Screening results (PubChem BioAssay)
